From PubChem BioAssay AID504321 (NMMLSC, 2011)
Calls of active or inactive are those of the source.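 How the source made its calls: active means GFP response vs DMSO above 150% with enough events counted; inconclusive means fewer than 70 events counted for a yeast strain; inactive means the rest.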

Assay: yeast MEP2-GFP fusion level changes, TOR pathway – flow cytometry, third cherry pick, S. cerevisiae, confirmation (AID 504321);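 further: median per-cell GFP fluorescence by flow cytometry across all yeast cells; ratio of sample to DMSO median GFP so 100% equals the DMSO level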
Conditions: S. cerevisiae MEP2-GFP strain, 3 h, at 10 µM, active compounds read high

| SMILES | GFP response vs DMSO |
| --- | --- |
| Oc1ccc(F)c2cccnc12 | 116% (inactive) |
| Cc1cccc(Nc2cc(=O)[nH]c(=O)[nH]2)c1C | 114% (inactive) |
| COc1ccc(N/C=C/C(=O)c2ccc(Cl)cc2)cc1 | 116% (inactive) |
| O=C(Nc1ccccc1)ON=C1c2ccccc2-c2ccccc21 | 99% (inactive) |
| COc1cccc2c(Cl)c(CCCl)c(C)nc12 | 101% (inactive) |
| C=CCNc1nc(N)c([N+](=O)[O-])c(Nc2ccccc2OC)n1 | 103% (inactive) |
| CC(=O)CC(=O)Nc1ccc(C(N)=O)cc1 | 112% (inactive) |
| CS(=O)(=O)Oc1ccc(Br)c2cccnc12 | 110% (inactive) |
| CC1=CN2C(=N)/C(=C/c3ccc(C)o3)C(=O)N=C2S1 | 105% (inactive) |
| Cn1c(NCCO)nc2c(c1=O)C1(CCCCC1)Cc1ccccc1-2 | 108% (inactive) |
| Cc1ccc(C)c(Nc2ncnc(N)c2[N+](=O)[O-])c1 | 108% (inactive) |
| Oc1c(I)cc(Cl)c2cccnc12 | 181% (active) |
| OCc1ccnc2c(O)cccc12 | 108% (inactive) |
| Cc1cn2c(N)c(C=C3C=C(Cl)C(=O)C(Cl)=C3)c(=O)nc2s1 | 112% (inactive) |
| C/C(=C\C(=O)c1ccc(C)cc1)Nc1cccc(O)c1 | 108% (inactive) |
| Oc1c(Br)cc(Br)c2cccnc12 | 189% (active) |
| Cc1cc(C)c2ccc(C(=O)O)nc2c1O | 112% (inactive) |
| O=c1cc(C(F)(F)F)[nH]c2c(OC(F)(F)F)cccc12 | 114% (inactive) |
| CNc1nc(N)c([N+](=O)[O-])c(Nc2ccccc2OC)n1 | 105% (inactive) |
